In the library only some 0.97% were active in any assay of this set; here they are far more common.
AI-2 QS mod = modulates the Vibrio harveyi AI-2 quorum sensing system. 300,000 compounds, 0.4% hits. activity change, % at 7.5 µM. Vibrio harveyi JMH597 AI-2 luminescence/OD600 ratio, 9 h; active compounds read low; strain lacks LuxN and CqsS sensors; 0 = neutral-control median; in the data active = activity change below about -75%, passing the limit was not always enough;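 also: luminescence divided by OD600 gain over 9 h not by final OD600 alone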
S1P4 antagonist = blocks the human S1P4 receptor | inhibition, % at 4.98 µM | S1P4-expressing cells, antagonist mode, reporter read-out | 220,000 compounds, 0.26% hits; in the data active = inhibition above about 29%;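 also: 0% = wells stimulated with agonist and 100% = vehicle wells without agonist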
Hsp70 activator = switches on Hsp70 transcription. 200,000 compounds, 0.04% hits. HeLa Hsp70 promoter luciferase reporter, luminescence; scaled: vehicle 0, proteasome-inhibitor control 100%. activation, % at 10 µM;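 active = activation above the mean across all tested compounds plus 3 SD, cutoff set per campaign, cut at about 5.5% in these data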;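 also: 100% = MG132 at 30 µM as the positive control and 0% = DMSO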
S1P3 antagonist = blocks the human S1P3 receptor | AID 485 | inhibition, % at 4.98 µM | 170,000 compounds, 0.27% hits | CHO S1P3 NFAT-BLA reporter, FRET fluorescence, antagonist mode;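 active = inhibition above the plate cutoff, the mean inhibition of test wells on that plate plus 3 SD, cut at about 28% in these data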;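 also: cells challenged with S1P at its EC80 of 0.8 µM; blue over green emission ratio from cleaved BLA substrate after 4 h stimulation; 0% = S1P-stimulated wells and 100% = unstimulated DMSO-only wells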
S1P4 agonist = agonists of human S1P4 receptor; 220,000 compounds, 0.35% hits; AID 1509; O95977; activation, % at 4.98 µM; S1P4-expressing cell line, agonist reporter assay; in the data active = activation above about 11%;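 also: 0% = DMSO vehicle and 100% = reference agonist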
S1P4 antag conf = human S1P4 antagonism, confirmation | shares compounds with S1P4 antagonist | 520 compounds, 71% hits | AID 1524 | S1P4-expressing cell line, antagonist mode, reporter read-out | inhibition, % at 4.98 µM; in the data active = inhibition above about 30%
S1P1 antagonist = counter-screen for S1P4 antagonists: antagonists of human S1P1 | shares compounds with S1P4 antagonist | cell-based S1P1 antagonist counterscreen, inhibition | inhibition, % at 4.98 µM | 520 compounds, 37% hits | AID 1564; in the data active = inhibition above about 40%;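 also: receptor stimulated with S1P near its EC80; 0% = agonist stimulated wells and 100% = vehicle only wells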
Target sequence (P21453 whole entry, looked up): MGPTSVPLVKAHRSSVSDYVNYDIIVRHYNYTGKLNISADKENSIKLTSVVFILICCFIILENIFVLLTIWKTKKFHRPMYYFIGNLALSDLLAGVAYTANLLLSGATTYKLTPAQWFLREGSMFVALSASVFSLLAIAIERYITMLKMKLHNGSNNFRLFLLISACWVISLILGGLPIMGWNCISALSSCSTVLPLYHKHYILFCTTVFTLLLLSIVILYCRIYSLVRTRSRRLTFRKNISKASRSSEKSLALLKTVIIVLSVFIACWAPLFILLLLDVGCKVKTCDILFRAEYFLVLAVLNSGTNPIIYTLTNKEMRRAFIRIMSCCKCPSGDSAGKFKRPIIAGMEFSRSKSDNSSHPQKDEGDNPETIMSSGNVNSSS
* = called active by the depositor; ? = inconclusive; / = no result given.

SMILES	AI-2 QS mod	S1P4 antagonist	Hsp70 activator	S1P3 antagonist	S1P4 agonist	S1P4 antag conf	S1P1 antagonist
COC(CNC(=O)c1ccc2c3c(onc13)-c1ccccc1C2=O)OC	15	37*	/	-3	6	114*	22
O=C(NC1CCCC1)C(c1ccncc1)N(Cc1ccco1)C(=O)c1ccc(-c2ccccc2)[nH]1 (stereo not drawn)	21	47*	0	-5	-1	22	2
O=C(O)C1Nc2ccc(C(F)(F)F)cc2C2OCCC12 (stereo not drawn)	9	/	/	/	/	/	/
CC[C@@H](C)[C@H](NC(=O)OC(C)(C)C)c1nnc(S(=O)(=O)Cc2cc(C)ccc2C)o1	12	57*	0	-7	-4	105*	35
O=C(Nc1ccc(Cl)cc1)c1cccnc1N1CCCCC1	/	95*	0	/	1	2	11
CC(NC(=O)CN(c1cccc(C(F)(F)F)c1)S(=O)(=O)c1ccc(Cl)c([N+](=O)[O-])c1)c1ccccc1 (stereo not drawn)	11	44*	0	-18	0	87*	53*
Cc1ccc(C(CNS(=O)(=O)c2ccc(F)cc2C)N2CCN(C)CC2)cc1 (stereo not drawn)	1	/	/	/	/	/	/
CCn1c(SCC(=O)Nc2ccc(N3CCOCC3)cc2)nnc1-c1ccncc1	-2	/	/	/	/	/	/
CN(CCC1CCOCC1)C(=O)CC1C(=O)NCCN1Cc1c(F)cccc1Cl (stereo not drawn)	1	/	/	/	/	/	/
CC(=O)n1cc(N(C(=O)CCl)c2ccc(Cl)cc2)c2ccccc21	/	60*	/	12	-3	115*	41*
O=C(COC(=O)c1ccc2c(=O)n3c(nc2c1)CCC3)Nc1ccc(OC(F)F)cc1	21	-8	0	2	2	/	/
O=C(NCc1ccccn1)C(=O)NCC1OCCCN1S(=O)(=O)c1cc(F)ccc1F (stereo not drawn)	16	/	/	/	/	/	/
O=[N+]([O-])c1ccc(Cl)c(C2Nc3cccc4cccc(c34)N2)c1	19	59*	0	/	0	1	19
C(=N\n1cnnc1)/c1ccc2c(c1)OCO2	10	31*	0	-19	-2	-2	-1
COc1cc(SC)ccc1C(=O)Nc1c(C)cccc1C	28	81*	0	0	0	85*	12
COC(=O)c1ccc(NC(=O)Nc2ccc(F)cc2)cc1	24	-9	0	2	0	/	/
CCCCOc1cccc(/C=C(\C#N)C(=O)NC2CC2)c1	11	/	/	/	/	/	/
COC(=O)CCS(=O)(=O)c1nc(-c2ccccc2)cc(C(F)(F)F)n1	25	60*	0	/	1	113*	34
O=C(c1ccccc1)c1ccccc1N1C(=O)C=CC1=O	76	38*	/	-9	-1	104*	9
CN(Cc1ccccc1)C(=O)COC(=O)c1ccc(S(=O)(=O)N(C)C)cc1	?	1	0	-12	1	/	/
C=CCn1c(CSc2ccc(C)cc2)n[nH]c1=S	15	/	/	/	/	/	/
CCOC(=O)/C(C#N)=C\C1=C(N2CCOCC2)CC(C)(C)OC1	11	0	0	-6	0	/	/
N/C(=N\OC(=O)Cc1ccc(-c2ccccc2)cc1)c1ccccn1	28	-3	0	/	1	/	/
O=C(/C=C/c1cccc(Cl)c1)c1nc2ccccc2[nH]1	12	56*	0	/	0	104*	10
COc1ccc(-c2csc(NC3OC(=O)c4c3ccc(OC)c4OC)n2)cc1OC (stereo not drawn)	4	32*	/	0	1	58*	44*
SMILES	AI-2 QS mod	S1P4 antagonist	Hsp70 activator	S1P3 antagonist	S1P4 agonist	S1P4 antag conf	S1P1 antagonist
CN(C)c1ccc(C(=O)NC2CCCc3ccccc32)cc1 (stereo not drawn)	4	48*	0	-6	-1	56*	-10
Cc1n[nH]c(C)c1CCNC(=O)C1CCC(=O)N(Cc2ccccc2F)C1 (stereo not drawn)	6	/	/	/	/	/	/
CCOC(=O)C1=C(COC(=O)Cc2ccccc2F)NC(=O)NC1C (stereo not drawn)	15	/	/	/	/	/	/
CCOC(=O)C1CCCN(C(=O)Nc2c(-c3ccccc3)noc2C)C1 (stereo not drawn)	-14	1	/	-12	0	/	/
CCOC(=O)CS(=O)(=O)c1nc(-c2ccccc2)cc(C(F)(F)F)n1	39	98*	0	17	-2	115*	11
COC(=O)c1cc(=O)n(Cc2ccco2)c(=Nc2ccc(F)c(Cl)c2)s1	9	34*	0	0	0	102*	60*
CN(C)c1ccc(C(=O)c2ccc(N(C)C)c3ccccc23)cc1	6	34*	1	/	-1	50*	60*
Cc1ccc(-n2nnnc2C(Cl)c2nnnn2-c2ccc(C)cc2)cc1	37	47*	0	-8	4	74*	22
OC(CNCCc1ccc(Cl)cc1)COc1ccc2ccccc2c1 (stereo not drawn)	/	-15	0	-7	2	/	/
CCCS(=O)(=O)c1nnnn1-c1cccc(OC)c1	-63	38*	0	-17	-2	111*	23
O=C(Nc1ccc(-c2n[nH]c(=S)o2)cc1)c1ccccc1Br	26	/	/	/	/	/	/
CSCCC(NS(=O)(=O)c1cccc(C(F)(F)F)c1)C(=O)N(C)CCOc1ccc(Cl)cc1 (stereo not drawn)	26	/	/	/	/	/	/
Cc1ccc(NC(=O)COC(=O)CNC(=O)c2ccco2)cc1	23	3	0	5	0	/	/
CCN1/C(=C/c2ccc3ccccc3[n+]2CC)C=Cc2ccccc21	16	-23	0	/	2	/	/
CCOC(=O)CCS(=O)(=O)c1nc(-c2ccccc2)cc(C(F)(F)F)n1	19	84*	0	-8	-2	114*	52*
CC(C)C(=O)N1CCN(c2ccc(NC(=O)c3ccc([N+](=O)[O-])o3)cc2)CC1	17	70*	1	-3	-5	88*	66*
CCN(CC)CCNC(=O)c1ccc2c(c1NCCO)C(=O)c1ccccc1C2=O	9	81*	/	9	0	-11	-1
CCC(=O)Oc1ccc2c(c1)O/C(=C\c1ccco1)C2=O	31	29*	/	-7	0	37*	31
COc1ccc(C(=O)C(CCC(CNC(C)(C)C)C(=O)c2ccc(OC)cc2)CNC(C)(C)C)cc1 (stereo not drawn)	19	73*	0	18	-6	37*	22
COc1ccc(CNC(=O)Nc2ccc(OC)cc2)cc1	-5	-3	0	14	1	/	/
O=C(Nc1cccc2ccccc12)/C(Cl)=C/c1ccccc1	23	61*	0	/	-1	68*	17

Screens (PubChem BioAssay)
